# Assay results published in the supplement of paper PMC8183993.
# Several values for one entry are separate records, joined by “and”; a condition that tells them apart may be missing. Equal entries are not always repeated. Structures can show the parent of a compound that is named as a salt. Over roughly 3,200 compounds, “nuclei count (viability) relative to DMSO” has its median near 99; the lowest 2% begin near 16. For the sample, the lowest values were picked, then their nearest neighbours and some compounds at random.
# Tested on: U2OS
# Experiment: nuclei count (viability) relative to DMSO (% of DMSO); higher = more viable cells
# Conditions: 10 µM; 24 h
# Experimental: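 Primary image-based screen in U2OS cells: compounds at 10 uM for 24 h, then a 1 h o-propargyl-puromycin (OPP) pulse, click labelling, and high-throughput microscopy. Mean cytoplasmic OPP intensity and nuclei count were normalised to DMSO wells within each plate (DMSO = 100) and averaged over triplicate plates.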
row,Compound,nuclei count
1,N=C(N)c1ccc(N2CCN(C3CCN(CC(=O)O)CC3)CC2)cc1,104
2,CCCC(=O)[O-].[Na+] [Sodium butyrate],89.2
3,CC1=C(/C=C/C(C)=C/C=C/C(C)=C/C(=O)O)C(C)(C)CCC1O (stereo not given) [4-Hydroxyretinoic acid],101
4,NC(C(=O)O)c1ccc(C(=O)O)c(C(=O)O)c1 (racemic),102
5,COc1cccc(-c2cc(NCc3ccc4c(c3)OCO4)nc(N)n2)c1,19.1
6,CC(C)[C@H]1c2ccc(F)cc2CC[C@@]1(CCN(C)CCCc1nc2ccccc2[nH]1)OC(=O)C1CC1 [NNC 55-0396 dihydrochloride],10.5
7,COCC(=O)O[C@]1(CCN(C)CCCc2nc3ccccc3[nH]2)CCc2cc(F)ccc2[C@@H]1C(C)C [Mibefradil dihydrochloride],81.7
8,CC(C)c1ccc(NC(=O)Cn2cnc3c2c(=O)n(C)c(=O)n3C)cc1,103
9,COc1cc2c(NC3CCN(C(C)C)CC3)nc(N3CCC(F)(F)CC3)nc2cc1OCCCN1CCCC1,50.6
10,C[C@@H]1CN(CCCn2c3ccccc3c3ccccc32)C[C@H](C)N1 [Rimcazole dihydrochloride],80
11,CCN(CCO)CCCC(C)Nc1ccnc2cc(Cl)ccc12 (stereo not given) [Hydroxychloroquine sulfate],96.1
12,CCN(CC)CCCC(C)Nc1ccnc2cc(Cl)ccc12 (stereo not given) [Chloroquine],96.6
13,CCN(CCO)CCCC(C)Nc1ccnc2cc(Cl)ccc12 (stereo not given) [Hydroxychloroquine],85.7
14,CCN(CC)CCCC(C)Nc1ccnc2cc(Cl)ccc12 (stereo not given) [Chloroquine diphosphate],103
15,CCN(CC)CCCC(C)Nc1c2ccc(Cl)cc2nc2ccc(OC)cc12 (stereo not given) [Quinacrine dihydrochloride dihydrate],12.9
16,CC1=CC(=O)C(C(C)C)=CC1=O [Thymoquinone],103
17,COc1ccc(CCN(C)CCCOc2ccc(S(=O)(=O)c3c(C(C)C)n(C)c4ccccc34)cc2)cc1OC,47.5
18,C1CCC(C(CC2CCCCN2)C2CCCCC2)CC1 (stereo not given) [Perhexiline maleate],5.66
19,COc1cc(-c2cn(C)c(=O)c3cnccc23)c(OC)cc1CN(C)C,110
20,Cc1ccc(-n2nc(C(C)(C)C)cc2NC(=O)Nc2ccc(OCCN3CCOCC3)c3ccccc23)cc1 [BIRB 796 (Doramapimod)],94.7
21,COc1ccc(NC(=O)c2ccc(-c3ccc(-c4noc(C)n4)cc3C)cc2)cc1OCCN(C)C,100
22,C[n+]1cc2c3c(ccc2c2ccc4cc5c(cc4c21)OCO5)OCO3 [Sanguinarine chloride],12
23,COc1ccc2cc3[n+](cc2c1OC)CCc1cc2c(cc1-3)OCO2 [Berberine HCl],98.6
24,Cc1[nH]c2ccccc2c1C(Nc1ccccn1)c1ccc(Cl)cc1 (stereo not given),93.9
25,CC[N+](C)(CC)CC(=O)Nc1c(C)cccc1C [N-Methyllidocaine iodide],98.4

row,Compound,nuclei count
1,CC1=C(C(=O)OCCN(Cc2ccccc2)c2ccccc2)C(c2cccc([N+](=O)[O-])c2)C(P2(=O)OCC(C)(C)CO2)=C(C)N1 (stereo not given) [Efonidipine hydrochloride monoethanolate],99.9
2,COc1cc(NC(C)CCCN)c2ncccc2c1 (stereo not given) [Primaquine diphosphate],15.7
3,CCC(C)N(C)C(=O)c1cc2ccccc2c(-c2ccccc2Cl)n1 (stereo not given),106
4,COC(=O)c1c(-c2cc(OC)c(OC)c(OC)c2)c2ccnc(OCc3ncccn3)c2c(=O)n1Cc1ccnc(C)c1 [T 0156 hydrochloride],107
5,COc1cc2nccc(Oc3ccc(NC(=O)C4(C(=O)Nc5ccc(F)cc5)CC4)cc3)c2cc1OC [Cabozantinib malate],59
6,COc1cc2nccc(Oc3ccc(NC(=O)C4(C(=O)Nc5ccc(F)cc5)CC4)cc3)c2cc1OC [XL-184 free base (Cabozantinib)],51.5
7,COc1cc2c(Nc3ccc(NC(=O)c4ccccc4)cc3)ncnc2cc1OCCCN1CCOCC1,49.8 and 53.3
8,COc1cc2c(Oc3ccc(NC(=O)C4(C(=O)Nc5ccc(F)cc5)CC4)cc3F)ccnc2cc1OCCCN1CCOCC1,12
9,O=C1c2c(O)cc(O)cc2OC(c2ccc(O)c(O)c2)C1O (stereo not given) [Taxifolin (Dihydroquercetin)],90.7
10,O=C(O)c1ccc(O)c2ncccc12,99.5
11,COc1ccc([C@@H]2CNC(=O)C2)cc1OC1CCCC1 [(R)-(-)-Rolipram],96.2
12,CC[N+](CC)(CC)CC(=O)Nc1c(C)cccc1C [QX-314 bromide],104
13,CC[N+](CC)(CC)CC(=O)Nc1c(C)cccc1C [QX 314 chloride],104
14,CC[N+](CC)(CC)CC(=O)Nc1c(C)cccc1C [QX 314 bromide],97.5
15,COc1ccc(CN(CCN(C)C)c2ccccn2)cc1 [Mepyramine maleate],104
16,COc1ccc(CN(CCN(C)C)c2ccccn2)cc1 [Pyrilamine maleate],102
17,CN(C)CCN(Cc1ccc(Cl)cc1)c1ccccn1 [Chloropyramine hydrochloride],105
18,CCCCCCCCCCCCCCCC[N+](C)(C)CCN(Cc1ccc(OC)cc1)c1ncccn1 [Thonzonium bromide],12.1
19,CC(=O)O[C@@H]1C[C@H]2C(C)(C)C(=O)C=C[C@]2(C)[C@H]2CC[C@@]3(C)[C@H](c4ccoc4)OC(=O)[C@H]4O[C@]43[C@@]21C [Gedunin],85.6
20,COC1CCC(C(=O)c2ccc3nc4c(cc3c2)CCCO4)CC1 (stereo not given),96.5
21,CCn1cc(-c2cccc(C(F)(F)F)c2)c2sc(C(=N)NC3CCS(=O)(=O)CC3)cc2c1=O,91.5
22,Cc1ccc(C(=O)N(CCCN)[C@@H](c2oc3cc(Cl)ccc3c(=O)c2Cc2ccccc2)C(C)C)cc1,20.5
23,Cc1ccc(C(=O)N(CCCN)[C@@H](c2nc3cc(Cl)ccc3c(=O)n2Cc2ccccc2)C(C)C)cc1,9.23
24,Fc1ccc(-c2nc3n(c2-c2ccncc2)CCS3)cc1,103
25,C[C@H]1C[C@H]2[C@@H]3CCC4=CC(=O)C=C[C@]4(C)[C@H]3C(=O)C[C@]2(C)[C@@]1(O)C(=O)CO [Betapar (Meprednisone)],107
